Compounds without any hit were thinned out: in the full panel of roughly 83,000, 20% have a hit.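 Cell lines were cultured in 96-well plates, exposed to a single compound concentration, and assessed for percent growth 48 hours later.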 Active and inactive are the calls of the source. Rule for the calls: active = growth percent below 10; inactive = the rest.
Each compound was assayed on SK-MEL-2 melanoma (assay: NCI-60 one-dose screen, 48 h (100 = growth as untreated, 0 = no growth, -100 = all killed)). Details: 10 µM unless noted.

SMILES | growth
Fc1ccc(C2=NN(c3ccccc3)C(c3sc(N(CCCl)CCCl)nc3Cl)C2)cc1 (centres undefined) | 84.5% (inactive)
CC[C@H](C)[C@H](NC(=O)Nc1ccccc1)C(=O)N(C)[C@H](C[C@@H](OC(C)=O)c1nc(C(=O)N[C@@H](Cc2ccccc2)C[C@H](C)C(=O)OC)cs1)C(C)C | -15% (active)
c1ccc(CCN2CCCCC2Cc2ccccc2)cc1 (centres undefined) | 87.7% (inactive)
CC(=O)O[C@H]1CCC2(C)C(=CCC3C2CCC2(C)/C(=N/OC(=O)c4ccc(N(CCCl)CCCl)cc4)CCC32)C1 (some centres undefined) | 99.2% (inactive)
O=C(N/N=C/c1ccc(N(CCCl)CCCl)cc1)c1cc(=O)[nH]c(=O)[nH]1 | 109% (inactive)
O=[As]c1ccc(C(=O)c2ccc(Oc3ccccc3)cc2)cc1 (centres undefined) | -95.2% (active)
O=[N+]([O-])c1cc([N+](=O)[O-])c(Cl)c(Cl)c1Cl | -23.8% (active)
Cc1cc(NC(=O)NCCOc2ccc(N3C(N)=NC(N)=NC3(C)C)cc2Cl)ccc1S(=O)(=O)F | 51.4% (inactive)
COc1ccc2c(c1)NC1=C(C(=O)OC1)C2c1cc(OC)c(OC)c(OC)c1 (centres undefined) | 15.7% (inactive)
C=CCc1ccc(OC(=O)Cc2ccccc2)c(OC)c1 | 80.6% (inactive)
CC(C)(O)/C=C/C(=O)[C@](C)(O)[C@H]1[C@H](O)C[C@@]2(C)[C@@H]3CC=C4[C@@H](C=C(O)C(=O)C4(C)C)[C@]3(C)C(=O)C[C@]12C | -43.6% (active)
C=CCC1(CC)C(=O)NC(=S)NC1=O | 99.3% (inactive)
NC(Cc1ccc2c(c1)OCO2)c1ccc2c(c1)OCO2 (centres undefined) | 107% (inactive)
O=C(CF)N(O)c1ccc(/C=C/c2ccccc2)cc1 | 94.9% (inactive)
COc1ccc(/C=C(/C(=O)N2CCCC2)c2cc(OC)c(OC)c(OC)c2)cc1N | 42.6% (inactive)
Nc1nc(N)c(-c2ccc(Cl)c(Cl)c2)c(/C=C/c2ccc(S(=O)(=O)F)cc2)n1 | 86.3% (inactive)
Nc1c(Br)cc([N+](=O)[O-])cc1[N+](=O)[O-] | 138% (inactive)
Oc1ccc(O)c2c1C1(Cl)C(Cl)=C(Cl)C2(Cl)C1(Cl)Cl | 31.3% (inactive)
CN(C)P1(N(C)C)=NP(N(C)C)(N(C)C)=NP(N(C)C)(N(C)C)=N1 | 98.2% (inactive)
CCCCNCCc1ccccn1 | 87.3% (inactive)

SMILES | growth
CNC(=O)Oc1cccc(OC)c1 | 89.8% (inactive)
C=C=[CH][Sn]([c]1ccccc1)([c]1ccccc1)[c]1ccccc1 | -30.6% (active)
NC(=O)SCC(=O)Nc1ccc([As](=O)(O)O)cc1 | 73.3% (inactive)
C[C@]12CC[C@H]3[C@@H](C[C@@H]4N=C(c5ccc(O)cc5)S[C@@]45C[C@H](O)CC[C@]35C)[C@@H]1CC[C@@H]2O | 44.9% (inactive)
CC1(C)N=C(N)N=C(N)N1c1ccc(CCCCc2ccc(S(=O)(=O)F)cc2)cc1 | 56.1% (inactive)
Nc1c(Br)cc2c3c(cccc13)-c1ccccc1-2 | 64.4% (inactive)
COc1cc2c(cc1OC)CN(C)C(C)C2 (centres undefined) | 100% (inactive)
CC(C)C1c2ccc(O)cc2Oc2nc(N)c(C#N)c(N)c21 (centres undefined) | 109% (inactive)
c1ccc2nc(OCCN3CC3)ccc2c1 | 96.3% (inactive)
CC1(C)N=C(N)N=C(N)N1c1ccc(CNC(=O)Nc2ccc(S(=O)(=O)F)c(Cl)c2)c(Cl)c1 | 49.7% (inactive)
c1ccc(-c2ccc3ccccc3[o+]2)cc1 | 88.8% (inactive)
CSc1ccccc1NP1(=O)OCC(C)([N+](=O)[O-])CO1 (centres undefined) | 112% (inactive)
CC1COC(=O)C1 (centres undefined) | 99.3% (inactive)
C[CH2][Pb]([CH2]C)([CH2]C)[O]C(=O)COc1ccccc1 | -0.355% (active)
COc1ccc(/C=C\c2cc(OC)c(OC)c(OC)c2)cc1N/C=C\C(=O)c1c[nH]c2ccccc12 | 32.3% (inactive)
CCCC(C)(C)c1ccc2c(c1)OC(C)(C)[C@@H]1CC=C(C)C[C@@H]21 | 94.7% (inactive)
OC1(c2ccc(Cl)cc2Cl)c2ccccc2C2=NCCN21 (centres undefined) | 98.2% (inactive)
CC1(CF)NC(=O)NC1=O (centres undefined) | 121% (inactive)
O=C(Nc1ccc(S(=O)(=O)F)cc1)Oc1ccccc1 | 107% (inactive)

From PubChem BioAssay (NCI)
